# Reference: ChEMBL document CHEMBL3988442, “University of Dundee, Small-Polar-MMV Screening Library” (2021)
# Target: AMP-activated protein kinase, AMPK (Homo sapiens) (UniProt P54646+O43741+P54619+Q9UGJ0+Q9Y478+Q13131+Q9UGI9)
# Test: AMP-dependent Kinase enzyme assay. An in vitro enzyme assay that detects ADP turnover that is directly proportional to AMPK activity. This uses naive AMPK that is activated during the assay with MK-8722
# Format: functional
# Set-up: scale not given: direction of the effect not stated beside the values
# Conditions: 30 µM
row,SMILES,Percent Effect
1,Cc1ccc(-c2noc(C3CCN3C(=O)c3cc[nH]n3)n2)s1 (stereo not given),16%
2,COC(=O)c1ccc(NC(=O)CCc2ccco2)cc1,20.9%
3,NC(=O)c1csc(N2C[C@@H](CN3CCOCC3)[C@@H](CO)C2)n1,3.19%
4,COc1ccccc1CC(C)CC(=O)N(C)Cc1cc(C)on1 (stereo not given),3.99%
5,CCC(CN1CCCC1)n1cncc1-c1cnn(-c2ccc(F)cc2)c1 (stereo not given),12.9%
6,CN(Cc1ccc(F)cc1)Cc1cc2c(cc1Br)OCCO2,-2.13%
7,Cc1cc(N2CCC(n3cc(CN4CCNCC4)nn3)CC2)ccn1,-7.65%
8,O=C(c1cncc(NCC2COc3ccccc3C2)n1)N1CCOCC1 (stereo not given),7.56%
9,CNC(=O)c1ccc(C2CN(c3cc(C)nc(N)n3)CCO2)nc1 (stereo not given),-3.96%
10,OCCN1CCN(Cc2coc(-c3ccccc3Cl)n2)CC1,-12.1%
11,COCc1cccc(NC(=O)NCCCN(C)S(C)(=O)=O)c1,-1.69%
12,CC(C)c1nnc(CN2CC(n3cccn3)C2)o1,-4.54%
13,CC1(C)OC(=O)N(CCCOc2ccc(F)cc2)C1=O,-0.642%
14,COCC1(C(=O)N[C@H]2CN(c3nnc(C)s3)C[C@@H]2C2CC2)CCC1,9.28%
15,COC(=O)c1cc2n(n1)CCN(C(=O)c1csc(CN(C)C)n1)C2,1.89%
16,CC(C)CC(=O)N1Cc2ccccc2CC1C(=O)Nc1nncs1 (stereo not given),-25.1%
17,CN1CCCN(C[C@@H]2CN(c3nc(C(N)=O)cs3)C[C@@H]2CO)CC1,-0.955%
18,CC(=O)NCC(=O)Nc1cc(C)n(-c2ccc(Cl)cc2Cl)n1,3.23%
19,Cc1ccc(F)c(C(=O)Nc2c(C(N)=O)n[nH]c2C)c1,9.84%
20,CCNC(=O)CN(CC)C(=O)c1csc(Cc2ccccc2F)n1,4.98%

row,SMILES,Percent Effect
1,NC(=O)C1CCCN1Cc1nccn1CC(F)(F)F (stereo not given),1.35%
2,CC(C)(C)NC(=O)CN1CCCNCC1,-0.0888%
3,CSCCC(=O)N1CCN(CC(O)C(C)(C)C)CC1 (stereo not given),-4.07%
4,CCOc1ccccc1-n1c(C2CCC2)n[nH]c1=O,13.5%
5,O=C(CC1COCCN1)N1CCC2(CCc3ccccc32)CC1 (stereo not given),-0.69%
6,Cc1cc(NC(=O)C2CCN(c3nnc(C)c(C)c3C#N)CC2)no1,-48.4%
7,CC(C)c1cc(C(=O)N[C@@H]2CC[C@@H](Oc3ccccc3)[C@@H]2O)on1,16.6%
8,CN(C)Cc1nc(C(=O)N2CCCC(COc3ccc(F)cc3)C2)cs1 (stereo not given),8.59%
9,Cc1nnc2n1CCN(C(=O)C(C)Oc1ccc(C#N)cc1)C2 (stereo not given),13%
10,Cc1cn[nH]c1C1COCCN1Cc1c[nH]cn1 (stereo not given),8.68%
11,O=C(c1cc(C2CC2)nc2onc(-c3ccccc3)c12)N1CC[C@H](O)C1,4.74%
12,CCn1cnnc1CCNC(=O)c1ccc(Br)cc1F,-0.992%
13,CC(NC(=O)NC1CCN(Cc2ccncc2)CC1)c1ccccc1F (stereo not given),-3.35%
14,CCC(O)CNC(=O)c1cc(COc2ccc(OC)cc2Cl)[nH]n1 (stereo not given),2.19%
15,Cc1cc(C(=O)NCCN2CCCCCC2)nn1C(C)(C)C,4.2%
16,Cc1ccc(CNC(C)(C)c2noc(C(C)(C)C)n2)o1,0.8%
17,CNc1nc(C)c(C(=O)N2C[C@@H](C(=O)O)[C@H](C3CC3)C2)s1,3.27%
18,CCC(C)Oc1ccc(CNCCNC(C)=O)cc1Cl (stereo not given),-6.19%
19,COCCN1C(=O)[C@H]2CC[C@@H]1CN(S(=O)(=O)c1cccc(Cl)c1)C2,27.4%
20,Cc1ncn(CCNC(=O)Nc2ccccc2)c(=O)c1C,-8.41%
